SSB-PriA inh: inhibitors of Klebsiella pneumoniae PriA binding to SSB C-terminal tail; inhibition, % at 33 µM; AlphaScreen SSBct-PriA binding, biotinylated peptide; AID 1272365; actives 0.6% (n = 430,000); in the data active = inhibition mostly above about 37%, no sharp cut-off; inactive = mostly below about 20%;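 also: plate controls were negative control peptide for no effect and reference peptide for full effect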
BJeLR viability: kills HRASV12-expressing BJeLR cells; BJeLR (HRASV12) viability, CellTiter-Glo ATP luminescence, 48 h; inhibition, % (no concentration beside the values); actives 0.17% (n = 300,000); AID 1554; in the data active = inhibition above about 50%
MazF activator: MazEF (E. coli) toxin RNase activation. P0AE70. FAM/BHQ RNA-DNA oligo cleavage fluorescence, 5 h. activation, % at 20 µM. actives 0.32% (n = 350,000); in the data active = activation above about 50%
Target sequence (P0AE70 whole entry, looked up): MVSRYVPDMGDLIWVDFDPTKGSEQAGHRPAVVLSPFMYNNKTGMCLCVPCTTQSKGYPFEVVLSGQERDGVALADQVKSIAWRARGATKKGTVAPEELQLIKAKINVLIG
RN4220 kill: S. aureus RN4220 growth inhibition. OD600, 16 h. inhibition, % (concentration not given with the values). actives 0.33% (n = 330,000); in the data active = inhibition above about 85%;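 also: plate controls were untreated cells for no effect and reference antibiotic for full effect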
Sa ugtP lethal: kills S. aureus RN4220 lacking UgtP; S. aureus RN4220 ugtP deletion, OD600 growth, 16 h; growth inhibition, % (concentration not given with the values); actives 0.54% (n = 330,000); AID 1259309; in the data active = growth inhibition above about 68%;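 also: plate controls were untreated wells for no effect and antibiotic for full effect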
An asterisk follows results filed as active; x = not tested or not shown; ! = a repeat was not active. A selection: hits, their analogues and other compounds. The true share with any hit is near 1.2%.

SMILES | SSB-PriA inh | BJeLR viability | MazF activator | RN4220 kill | Sa ugtP lethal
CCOC(=O)c1c(C)n(Cc2ccccc2)c2ccc(OCC(O)Cn3nc(C)nc3C)cc12 (stereo unspecified) | 104.2* | -14.5 | -0.4 | 3.0 | 4.8
O=c1cc(O)c2ccccc2n1Cc1ccccc1 | 5.2 | -10.1 | -6.4 | 4.1 | 5.4
Cc1ccc(/C(N)=N/OC(=O)N2c3ccccc3Sc3ccccc32)cc1 | x | -6.1 | -1.7 | 5.6 | -12.4
COC(=O)c1cc(NS(=O)(=O)c2ccc(N3CCC(C)CC3)c([N+](=O)[O-])c2)cc(C(=O)OC)c1 | 56.2* | -7.1 | 4.1 | -10.3 | 7.3
CCc1ccc(C(=O)Nc2nc(-c3ccccn3)cs2)cc1 | 85.3* | x | x | x | x
CCC(=O)NC(=S)NNC(=O)c1ccc(OC)cc1 | 0.8 | 4.7 | 5.2 | 11.2 | -3.7
COc1cccc(C=NNc2snc(SC)c2C#N)c1O | 33.3 | x | x | 95.9* | 96.4*
COc1ccccc1NC(=O)C1=C(C)Nc2nc(-c3cccs3)nn2C1c1cccc(O)c1 (stereo unspecified) | -11.1 | -11.1 | 7.1 | x | x
COc1ccc2c(c1)c1nc3ccccc3nc1n2CC(=O)OC(C)C | -6.3 | -1.2 | 369.9* | 6.0 | -3.1
O=C(NCc1ccccc1)NC1(C(=O)Nc2ccc3c(c2)OCCO3)CCCCC1 | -18.7 | 5.0 | 7.0 | 6.9 | -3.3
O=C1CNC(=S)N1c1nc(-c2ccccc2)cs1 | -18.9 | 0.9 | -18.1 | -0.5 | -7.4
NS(=O)(=O)c1ccc(CCN=Cc2ccccc2O)cc1 | 0.5 | -0.4 | -4.3 | 3.2 | 2.8
CC(C)C[C@@H](CN1CCCC1CN1C(=S)NC[C@@H]1Cc1ccc(O)cc1)N1C[C@H](Cc2ccc(O)cc2)N(CC2CCCCCC2)C1=S (stereo partly specified) | -2.6 | x | -13.0 | x | x
CC(=O)Oc1cc2cccc(OC(C)=O)c(=O)c2c(OC(C)=O)c1OC(C)=O | 4.8 | 2.4 | 214.3* | 20.0 | 3.4
COC(=O)C1=C(c2cccc(OCc3ccccc3)c2)CC2CCC1N2C(=O)NCc1ccc(OC)cc1 (stereo unspecified) | x | x | x | -10.5 | 6.8
Cc1nc2ccccc2c(C)c1CC(=O)N(CC(C)C)c1c(N)n(Cc2ccccc2)c(=O)[nH]c1=O | 5.0 | 1.6 | -5.2 | -0.6 | -3.0
CCOC(=O)C1CCCN(S(=O)(=O)c2c(C)[nH]c(C)c2C(=O)N2CCCC2)C1 (stereo unspecified) | -3.8 | 6.0 | 0.8 | 2.9 | 6.9
C[C@](O)(CNC(=O)c1ccccc1Cl)c1cccs1 | -21.0 | x | x | x | x
CC1CCc2c(sc(Nc3nc4c(F)cccc4s3)c2C(N)=O)C1 (stereo unspecified) | 51.0*! | -0.1 | 25.2 | 37.3 | 18.7
Cn1cccc1/C=C1\SC(=Nc2ccc(O)cc2)NC1=O | 11.6 | 62.3* | 3.4 | 4.2 | -2.2
CSc1cccc2cccnc12 | 75.3* | x | x | x | x
O=C(O)CNC(=O)CC1SC(=NN=C2CSC(=O)N2)NC1=O (stereo unspecified) | 95.5* | x | x | x | x
CCOC(=O)c1ccc(CC(=O)c2oc3cc(O)ccc3c2C)o1 | -16.7 | -2.1 | 66.9* | 2.2 | 2.7
CN1CCN(c2cc(N3CCN(C(=O)c4ccco4)CC3)c3c4c(onc24)-c2ccccc2C3=O)CC1 | 76.7* | 8.6 | 2.4 | 0.0 | -7.9
CCOC(=O)C1=C(CC)Nc2ccccc2N=C1NC(=O)Nc1ccc(Cl)c(Cl)c1 | -9.0 | 11.9 | 4.2 | 100.6* | 100.3*
SMILES | SSB-PriA inh | BJeLR viability | MazF activator | RN4220 kill | Sa ugtP lethal
COc1cc(Nc2ccc(S(=O)(=O)N3CCN(C)CC3)cc2[N+](=O)[O-])cc(OC)c1 | 32.1 | 9.9 | 0.5 | 1.3 | 2.9
COc1ccccc1C(=O)COC(=O)c1c(-c2ccccc2)noc1C | -39.2 | -4.9 | -1.3 | 1.9 | 0.8
C(=Cc1c[nH]c2ccccc12)c1nccc2ccccc12 | 3.7 | x | 113.1* | -5.3 | -21.9
O=C(Nc1nc(-c2ccccn2)cs1)c1cc(F)cc(F)c1 | 17.4 | x | x | x | x
COc1ccc(NC(=O)c2ccccc2)c([N+](=O)[O-])c1 | 3.9 | -8.7 | 3.6 | 9.0 | 12.1
Cc1ccc(C)c(OCCC(=O)N2CCN(S(=O)(=O)c3cc(F)ccc3F)CC2)c1 | -5.3 | x | -4.1 | 7.6 | -0.3
N#C/C(=C\c1cn(Cc2ccc(C#N)cc2)c2ccccc12)C(=O)NCc1cccs1 | 2.2 | -4.5 | 55.0* | 0.0 | -7.9
CCCCc1c(O)c2ccccc2[nH]c1=O | -5.3 | -23.6 | 1.7 | 2.4 | -4.1
COc1ccc(N(CC(=O)NC2CCCC2)S(=O)(=O)c2cccnc2)cc1 | -1.0 | x | x | x | x
COC(=O)C(=NNc1ccc(Cl)cc1)Sc1nnc(-c2ccc(OC)cc2)n1C | 116.4* | x | x | 5.7 | -2.8
CCOc1ccc(/C=C2/SC(=O)NC2=S)cc1 | 8.4 | -3.0 | -7.0 | 66.0 | 100.4*
CC(C)NC(=O)C1CCN(C2CCN(Cc3cn[nH]c3-c3ccccc3)CC2)CC1 | -4.9 | -3.4 | 13.1 | 6.1 | -4.3
Nn1c(SCc2ccccc2)nnc1-c1ccccn1 | 44.8* | 3.2 | 12.9 | 4.5 | -7.0
Cc1cc(OCCCC(=O)NCCc2ccccn2)ccc1Cl | -5.1 | 2.9 | 59.9* | 7.1 | 11.1
Cc1ccc2[nH]c(C)c(C=NNc3nc4ccccc4s3)c2c1 | 52.3* | x | x | 99.9* | 99.0*
O=[N+]([O-])c1cc(S(=O)(=O)NC2=NCCCCC2)ccc1NCC1CCCCC1 | 40.8* | 1.6 | 1.6 | 4.1 | 12.1
CCOc1ccc2c(c1)S/C(=C\c1cccs1)C(=O)N2 | -4.7 | 28.5 | 77.3* | -3.4 | 2.0
CCCCNc1nc(CC)c2c(c1C#N)CCCC2 | -9.8 | 0.6 | 1.8 | -0.3 | 81.3*
CC(CC(=O)NCc1ccco1)=NNC(=O)Cc1cccc2ccccc12 | 6.6 | x | x | -9.7 | -5.4
CN(C)CCCNc1c2ccccc2nc2ccccc12 | -7.3 | 69.4* | -0.7 | 3.8 | -11.2
Oc1ccccc1C(Nc1nccs1)c1ccc2cccnc2c1O (stereo unspecified) | 66.5* | 40.4 | -0.6 | 12.2 | -1.6
CC(C)(C)N/N=C1\CC(c2ccccc2)Oc2ccccc21 (stereo unspecified) | x | -2.6 | -4.1 | x | x
CCn1c(=O)c(C(=O)NNC(=O)Cc2ccccc2)c(O)c2ccccc21 | 3.8 | -4.5 | 13.4 | 15.1 | -4.1
COc1ccc2nc(SCCN(C)C)[nH]c2c1 | -2.3 | 2.3 | 38.0 | 1.2 | 6.1
CC(C)(C)C(=O)NC(=S)NNC(=O)c1ccc(-c2ccccc2)cc1 | -13.5 | 27.3 | -7.1 | 91.9* | 88.9
COc1ccc(OC)c(C=Nc2ccccc2-c2nc3ccccc3[nH]2)c1 | -16.1 | -9.6 | 2.1 | 3.3 | 30.2
Cc1cc(C)c2nc(SCC(=O)Nc3cc(C)on3)c(C#N)cc2c1 | -7.9 | -9.4 | 58.9* | -2.1 | 11.7
CCOC(=O)c1c(/N=C/C2C(=O)NC(=O)NC2=O)sc2c1CCC2 | x | x | 123.3* | x | x
